# Results published in PubChem BioAssay (NCATS).
# Records with an inconclusive call do not appear. Where a call stands in place of a potency, no number is given. Unmarked numbers belong to inactive results. Activity calls are given as the source filed them. Unless noted, calls follow the shape of the full dose curve.
# Legend:
# [1] = Primary qHTS for inhibitors of SARS-S pseudo-typed particle cell entry (AID 1479145); also: nearly all actives have a fitted effect of over 45% in size; also: potency is read from the fitted curve at half-maximal effect; as to activity change, negative = inhibition: series mostly up to about 57 µM
# [2] = Primary qHTS for Huh7 cytotoxicity: counterscreen for inhibitors of MERS-S pseudotyped particle cell entry (AID 1479147)
# [3] = Primary qHTS for inhibitors of MERS-S pseudo-typed particle cell entry (AID 1479149); also: nearly all actives have a fitted effect of over 60% in size; also: potency is read from the fitted curve at half-maximal effect; as to activity change, negative = inhibition: series mostly up to about 57 µM
# [4] = Primary qHTS for Vero E6 cytotoxicity: counterscreen for inhibitors of SARS-S pseudo-typed particle cell entry (AID 1479150)
# [5] = biological target: Protein phosphatase 1D (Homo sapiens) (UniProt O15297); experiment: Rhodamine-PBP qHTS Assay for Modulators of WT P53-Induced Phosphatase 1 (WIP1) (AID 1347425; active = well fitted curve in the direction sought with a large enough effect; an effect the other way counts as inactive or inconclusive)
# In short: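 WIP1 (5 nM final) was preincubated with compound for 1 hour at room temperature. It then dephosphorylated 10 uM VEPPL-pS-QETFS peptide in Tris-HCl pH 7.5 with 30 mM MgCl2. Released Pi was detected by 10 uM Rh-PBP fluorescence (ex 525/em 598 nm) read at 1-min intervals for 11 min, as delta f1 - f0.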
# [6] = Primary qHTS for inhibitors of La Crosse Virus (LACV) - induced cell death in SH-SY5Y cells (AID 1508616; active = well fitted curve in the direction sought with a large enough effect; an effect the other way counts as inactive or inconclusive;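 also: top concentration of the series differs between compounds; higher means more rescue of cells from virus-induced death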)
# In short: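 Luminescent ATP readout (ATPLite 1step, 5 min room temperature) measured rescue from LACV-induced death after 6 days of infection at 0.01 MOI; normalized to infected DMSO wells and uninfected DMSO wells.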
# [7] = biological target: Calcium and integrin-binding protein 1 (Homo sapiens) (UniProt Q99828); experiment: Primary qHTS for Identification of Calcium Integrin Binding Protein 1 (CIB1) Competitor (AID 1508620; active = well fitted curve in the direction sought with a large enough effect; an effect the other way counts as inactive or inconclusive;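 also: GST tagged CIB1 binding a fluorescein labelled alphaIIb integrin peptide tracer; top concentration of the series differs between compounds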)
# In short: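 Fluorescence polarization competition: GST-tagged CIB1 (1 uM final) preincubated with compound 15 min at room temperature, then FITC-labelled alphaIIb peptide (100 nM final) added. After 15 min at room temperature, polarization read at Ex 480/Em 540.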
# [8] = Counterscreen qHTS for small molecule stabilizers of the endoplasmic reticulum resident proteome: GLuc-NoTag assay (AID 1508627; active = well fitted curve in the direction sought with a large enough effect; an effect the other way counts as inactive or inconclusive;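 also: SH-SY5Y cells given compound then 100 nM thapsigargin to empty ER calcium; series mostly up to about 76 µM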)
# In short: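 SH-SY5Y cells stably expressing constitutively secreted GLuc without SERCaMP tag, exposed to compound for 19 hr, then to 100 nM thapsigargin for 4 hr at 37C. Medium luciferase was read by coelenterazine luminescence without lysis.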
# [9] = Cell Viability qHTS for small molecule stabilizers of the endoplasmic reticulum resident proteome (AID 1508629; active = well fitted curve in the direction sought with a large enough effect; an effect the other way counts as inactive or inconclusive;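 also: human SH-SY5Y neuroblastoma cells carrying the GLuc-SERCaMP reporter; compound exposure about 46 h in total before the viability read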); conditions: cell viability counter-screen, 100 nM thapsigargin for final 4 h
# [10] = biological target: Protein phosphatase 1D (Homo sapiens) (UniProt O15297); experiment: RapidFire Mass Spectrometry qHTS Assay for Modulators of WT P53-Induced Phosphatase 1 (WIP1) (AID 1347424; active = well fitted curve in the direction sought with a large enough effect; an effect the other way counts as inactive or inconclusive;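 also: amount of dephosphorylated VEPPL-S-QETFS peptide product formed by WIP1; series mostly up to about 63 µM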)
# In short: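 10 nM WIP1 preincubated with compounds 1 hr at room temperature in pH 7.5 Tris buffer with 30 mM MgCl2, 1 mM TCEP; 2 uM VEPPL-pS-QETFS phosphopeptide for 5 min, formic acid quench; dephosphorylated product quantified by RapidFire MS against labelled standard.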
# [11] = Confirmatory qHTS for small molecule stabilizers of the endoplasmic reticulum resident proteome: Secreted ER Calcium Modulated Protein (SERCaMP) assay (AID 1508628; active = well fitted curve in the direction sought with a large enough effect; an effect the other way counts as inactive or inconclusive; also: potency is read from the fitted curve at half-maximal effect; nearly all actives have a fitted effect of over 40% in size)
# In short: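 We seeded SH-SY5Y-GLuc-SERCaMP cells, added compounds (three concentrations in the primary run, eleven up to 76.6 uM in confirmation), incubated 16 h, depleted ER calcium with thapsigargin, and read luciferase 4 h later.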
# Protein phosphatase 1D (Homo sapiens), sequence (O15297 whole entry, looked up): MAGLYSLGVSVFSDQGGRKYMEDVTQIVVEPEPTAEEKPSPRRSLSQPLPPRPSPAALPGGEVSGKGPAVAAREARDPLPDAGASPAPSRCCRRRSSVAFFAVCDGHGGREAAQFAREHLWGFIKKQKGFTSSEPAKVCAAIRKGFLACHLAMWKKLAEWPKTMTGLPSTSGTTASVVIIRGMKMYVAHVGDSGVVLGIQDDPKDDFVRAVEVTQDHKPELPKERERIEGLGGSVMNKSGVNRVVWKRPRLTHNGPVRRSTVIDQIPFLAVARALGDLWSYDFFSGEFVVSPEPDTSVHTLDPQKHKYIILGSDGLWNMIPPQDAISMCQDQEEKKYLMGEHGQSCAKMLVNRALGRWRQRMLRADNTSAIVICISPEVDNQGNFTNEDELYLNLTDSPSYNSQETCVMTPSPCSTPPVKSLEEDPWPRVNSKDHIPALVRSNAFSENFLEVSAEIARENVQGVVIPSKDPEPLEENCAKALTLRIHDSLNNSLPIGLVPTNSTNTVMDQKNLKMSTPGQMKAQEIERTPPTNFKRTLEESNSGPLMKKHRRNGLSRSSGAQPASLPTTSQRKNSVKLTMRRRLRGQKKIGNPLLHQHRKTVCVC
# Calcium and integrin-binding protein 1 (Homo sapiens), sequence (Q99828 whole entry, looked up): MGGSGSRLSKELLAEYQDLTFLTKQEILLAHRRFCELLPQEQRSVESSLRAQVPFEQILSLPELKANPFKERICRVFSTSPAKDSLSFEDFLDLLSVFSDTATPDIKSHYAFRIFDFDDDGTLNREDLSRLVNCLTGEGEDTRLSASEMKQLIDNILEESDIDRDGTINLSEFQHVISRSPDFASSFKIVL
smiles,measurement,setting,value
CN(C)CC/C=C1/c2ccccc2COc2ccc(CC(=O)O)cc21,Potency,[1],inactive
same,Potency,[2],inactive
same,Potency,[3],inactive
same,Potency,[4],inactive
CC(C)(C)c1nnc(NS(=O)(=O)c2ccccc2)s1,Potency,[1],inactive
same,Potency,[2],inactive
same,Potency,[3],inactive
CN1[C@@H]2CC[C@H]1CC(OC(=O)C(O)c1ccccc1)C2 (some centres undefined),Potency,[1],inactive
same,Potency,[2],inactive
same,Potency,[3],inactive
same,Potency,[4],inactive
NC(CO)C(=O)NNCc1ccc(O)c(O)c1O (centres undefined),Potency,[1],inactive
same,Potency,[2],inactive
same,Potency,[3],inactive
same,Potency,[4],inactive
Nc1ccc(Cl)cc1N,outcome,[5],inactive
same,outcome,[6],inactive
same,outcome,[7],inactive
same,Potency,[8],inactive
same,max response,[9],1.89%
O=C1NS(=O)(=O)c2ccccc21,Potency,[1],inactive
same,Potency,[2],inactive
same,Potency,[3],inactive
same,Potency,[4],inactive
COc1ccc2cc(CCC(C)=O)ccc2c1,Potency,[1],inactive
same,Potency,[2],inactive
same,Potency,[3],inactive
same,Potency,[4],inactive
Nc1ccc(N=Nc2ccccc2)cc1,Potency,[10],inactive
same,outcome,[7],inactive
same,Potency,[8],inactive
same,Potency,[11],44.7 µM (active)
same,max response,[9],1.98%
C=CCNC(N)=S,Potency,[1],inactive
same,Potency,[2],inactive
same,Potency,[3],inactive
same,Potency,[4],inactive
Cc1c(C)c2c(c(C)c1OC(=O)c1cccnc1)CC[C@@](C)(CCC[C@H](C)CCC[C@H](C)CCCC(C)C)O2,Potency,[1],inactive
same,Potency,[2],inactive
same,Potency,[3],inactive
same,Potency,[4],inactive
CNCc1ccc(-c2[nH]c3cc(F)cc4c3c2CCNC4=O)cc1,Potency,[1],inactive
same,Potency,[2],inactive
same,Potency,[3],inactive
same,Potency,[4],inactive
CC(C[N+](C)(C)C)OC(N)=O (centres undefined),Potency,[1],inactive
same,Potency,[2],inactive
same,Potency,[3],inactive
same,Potency,[4],inactive
C/C(=C1\CCOC(=O)S1)N(C=O)Cc1cnc(C)nc1N,Potency,[1],inactive
same,Potency,[2],inactive
same,Potency,[3],inactive
same,Potency,[4],inactive
O=C(O)c1ccccn1,Potency,[1],inactive
same,Potency,[2],inactive
same,Potency,[3],inactive
same,Potency,[4],inactive
O=C(Nc1cccc(C2=NCCN2)c1)Nc1cccc(C2=NCCN2)c1,Potency,[1],inactive
same,Potency,[2],inactive
same,Potency,[3],inactive
same,Potency,[4],inactive
CC(=O)Oc1ccccc1C(=O)O,Potency,[1],inactive
same,Potency,[2],inactive
same,Potency,[3],inactive
same,Potency,[4],inactive
COC(=O)c1ccc2c(C(=Nc3ccc(N(C)C(=O)CN4CCN(C)CC4)cc3)c3ccccc3)c(O)[nH]c2c1,Potency,[1],inactive
same,Potency,[2],inactive
same,Potency,[3],inactive
same,Potency,[4],inactive
S=c1[nH]c2ccccc2s1,Potency,[1],inactive
same,Potency,[2],inactive
same,Potency,[3],inactive
same,Potency,[4],inactive
CC(C)C[C@H](NC(=O)[C@@H](O)[C@H](N)Cc1ccccc1)C(=O)O,Potency,[1],inactive
same,Potency,[2],inactive
same,Potency,[3],inactive
same,Potency,[4],inactive
CCCCC(CC)COC(=O)c1ccc(N(C)C)cc1 (centres undefined),Potency,[1],inactive
same,Potency,[2],inactive
same,Potency,[3],inactive
same,Potency,[4],inactive
Nc1nc2c(ncn2CCC(CO)CO)c(=O)[nH]1,Potency,[1],inactive
same,Potency,[2],inactive
same,Potency,[3],inactive
same,Potency,[4],inactive
CC(=O)Nc1ccc(O)cc1,Potency,[1],inactive
same,Potency,[2],inactive
same,Potency,[3],inactive
same,Potency,[4],inactive
O=C(O)CNC(=O)CNC(=O)CNC(=O)CSC(=O)c1ccccc1,Potency,[1],inactive
same,Potency,[2],inactive
same,Potency,[3],inactive
same,Potency,[4],inactive
CNC(=O)c1ccc(N2C(=S)N(c3ccc(C#N)c(C(F)(F)F)c3)C(=O)C2(C)C)cc1F,Potency,[1],8.91 µM (active)
same,Potency,[2],inactive
same,Potency,[4],inactive
CCCOC(=O)c1ccc(O)cc1,Potency,[2],inactive
same,Potency,[3],inactive
same,Potency,[4],inactive
C[C@H](CN1CCCC1)C(=O)c1ccc(C(F)(F)F)cc1,Potency,[1],inactive
same,Potency,[2],inactive
same,Potency,[4],inactive
CCOc1cc2ncc(C#N)c(Nc3ccc(OCc4ccccn4)c(Cl)c3)c2cc1NC(=O)/C=C/CN(C)C,outcome,[2],inactive [at 11.4 µM]
same,"activity change, negative = inhibition",[3],-11.6% [at 11.4 µM]
same,"activity change, negative = cytotoxicity",[4],-35.9% [at 11.4 µM]
CS(=O)(=O)c1ccc(C(=O)Nc2ccc(Cl)c(-c3ccccn3)c2)c(Cl)c1,Potency,[1],inactive
same,Potency,[2],inactive
same,Potency,[3],inactive
same,Potency,[4],inactive
CCCCCCCCCCC(CO)CCCCCCCC (centres undefined),Potency,[1],inactive
same,Potency,[2],inactive
same,Potency,[3],inactive
same,Potency,[4],inactive
CN1CCN(c2c(F)cc3c(=O)c(C(=O)O)cn4c3c2OCN4C)CC1,Potency,[1],inactive
same,Potency,[2],inactive
same,Potency,[3],inactive
same,Potency,[4],inactive
c1ccc2[nH]ccc2c1,Potency,[1],inactive
same,Potency,[2],inactive
same,Potency,[3],inactive
same,Potency,[4],inactive
CC(C)C[C@H](NC(=O)CNC(=O)c1cc(Cl)ccc1Cl)B(O)O,Potency,[1],inactive
same,Potency,[3],0.794 µM (active)
N[C@H]1C(O)O[C@H](CO)[C@@H](O)[C@@H]1O (some centres undefined),Potency,[1],inactive
same,Potency,[2],inactive
same,Potency,[3],inactive
same,Potency,[4],inactive
CCN(CC)c1ccc(C(=C2C=CC(=[N+](CC)CC)C=C2)c2cc(S(=O)(=O)O)ccc2S(=O)(=O)[O-])cc1,Potency,[1],inactive
same,Potency,[3],inactive
